MLLE-PAM2 inh – blocks PAM2 peptide binding to the PABP1 MLLE domain; P11940; GST-MLLE / FITC-PAM2 fluorescence polarization; inhibition, % at 20 µM; hit rate 0.36% among 360,000; AID 588489; in the data active means inhibition above about 35%, passing the limit was not always enough;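 further: plate controls were DMSO wells with GST-MLLE for no effect and wells lacking GST-MLLE protein for full effect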
Efa HMGR inh – blocks class II HMG-CoA reductase of Enterococcus faecalis; AID 1066; purified E. faecalis HMGR, NADPH absorbance 340 nm kinetic; inhibition, % at 10 µM; hit rate 0.41% among 190,000;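 active means inhibition above a set limit, the median over all tested compounds plus 3 SD, cut at about 9.5% in these data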;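 further: enzyme runs in reverse so mevalonate oxidation gives rising NADPH absorbance; 0% = complete reaction with DMSO and 100% = background rate lacking mevalonate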
PHOSPHO1 inh – PHOSPHO1 (human) inhibition. Q8TCT1. AID 1565. inhibition, % at 13.3 µM. recombinant PHOSPHO1, absorbance phosphatase assay. hit rate 1.1% among 290,000; in the data active means inhibition above about 60%
Target sequence (Q8TCT1 whole entry, looked up): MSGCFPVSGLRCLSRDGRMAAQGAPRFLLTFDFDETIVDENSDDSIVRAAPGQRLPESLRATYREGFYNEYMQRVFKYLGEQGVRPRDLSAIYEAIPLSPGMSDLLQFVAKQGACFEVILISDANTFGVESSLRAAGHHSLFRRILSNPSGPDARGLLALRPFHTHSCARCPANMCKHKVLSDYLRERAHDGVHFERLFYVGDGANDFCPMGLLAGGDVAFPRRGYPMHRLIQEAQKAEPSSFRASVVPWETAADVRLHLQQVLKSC
PABP FP inh – PABP-poly(A) binding inhibition. P11940. PABP-poly(A) RNA binding, fluorescence polarization. calls only at 35 µM. hit rate 1% among 290,000. AID 2014;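 further: calls also rest on retests at 20 µM and on dose response follow-up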
eIF4H FP inh – inhibitors of RNA binding by human eIF4H; Q15056; eIF4H fluorescence polarization binding assay; inhibition, % at 35 µM; hit rate 0.94% among 290,000; AID 2012;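 further: calls also rest on retests at 20 µM and on dose response follow-up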
* = called active by the depositor. This is a sample that favours compounds with a hit; in the whole collection about 2.4% have one here. Unless noted, how the calls were made is not given here.

What do the screens show for `Cc1nc2ccccc2n1-c1ccccc1`?
MLLE-PAM2 inh: -1; Efa HMGR inh: 1; PHOSPHO1 inh: 1; PABP FP inh: inactive; eIF4H FP inh: -1

Results for CC1(c2ccccc2Cl)NC(=O)N(CC(=O)N2c3ccccc3NC(=O)C2(C)C)C1=O (configuration not stated) ?
MLLE-PAM2 inh: -27

What do the screens show for `O=C(Cn1ncc2c([nH]c3ccccc32)c1=O)Nc1cccnc1`?
MLLE-PAM2 inh: -14; PHOSPHO1 inh: 18; PABP FP inh: inactive; eIF4H FP inh: -8

Results for Cc1ccccc1S(=O)(=O)N1C[C@H]2CON(C)[C@H]2C[C@H]1c1cccc(Oc2ccccc2)c1 ?
MLLE-PAM2 inh: -8

What do the screens show for `NC(=O)c1c(NC(=O)c2cccc(N3C(=O)CCC3=O)c2)sc2c1CCCCC2`?
MLLE-PAM2 inh: 16; PHOSPHO1 inh: -4; PABP FP inh: inactive; eIF4H FP inh: -4

How did CC(C)C[C@@H](CN(C)N=O)N(C[C@H](Cc1ccccc1)N(CCc1ccccc1)N=O)N=O do in these assays?
MLLE-PAM2 inh: -8; Efa HMGR inh: -1; PHOSPHO1 inh: -3; PABP FP inh: inactive; eIF4H FP inh: -6

Results for COc1ccc(COc2cc(-c3cccc(OC)c3)nc3ccc(NC(=O)c4ccccc4)cc23)cc1 ?
MLLE-PAM2 inh: 7; Efa HMGR inh: -12; PHOSPHO1 inh: -4; PABP FP inh: inactive; eIF4H FP inh: 1

What do the screens show for `COC(=O)C1=CO[C@@H](O[C@@H]2OC(CO)[C@@H](O)[C@@H](O)[C@@H]2O)C2C1CC[C@]2(C)O` (some centres not stated)?
MLLE-PAM2 inh: -1

What do the screens show for `CN(Cc1ccccc1)C1=CC(=[N+]2CCCCC2)CC(C)(C)C1`?
MLLE-PAM2 inh: -125; PHOSPHO1 inh: -6; PABP FP inh: active; eIF4H FP inh: -10

How did CCN(CC)CCNC(=O)C(=O)NCC1OCCN1C(=O)c1ccc2c(c1)OCO2 (configuration not stated) do in these assays?
Efa HMGR inh: 19*; PHOSPHO1 inh: 18; PABP FP inh: inactive; eIF4H FP inh: 15

How did CCOC(=O)/C=C(\C)Sc1cc(O)c2ccccc2c1O do in these assays?
MLLE-PAM2 inh: 62*; PHOSPHO1 inh: 42; PABP FP inh: inactive; eIF4H FP inh: 16

What do the screens show for `CCCCCCn1c(=O)n2n(c1=O)[C@@H]1CN(S(=O)(=O)c3ccc(C)cc3)C[C@]1(O)[C@@H](OC(=O)NCc1ccccc1)C2`?
MLLE-PAM2 inh: -13

Results for COc1ccc(NC(=S)NC(=O)CC(C)C)c(OC)c1 ?
MLLE-PAM2 inh: 12; Efa HMGR inh: -6; PHOSPHO1 inh: 13; PABP FP inh: inactive; eIF4H FP inh: -9

What do the screens show for `Cc1ccc(-n2nc3cc(C)c(NC(=S)NC(=O)/C=C/c4ccco4)cc3n2)cc1`?
MLLE-PAM2 inh: -5; Efa HMGR inh: -2; PHOSPHO1 inh: 5; PABP FP inh: active; eIF4H FP inh: 68*

How did Cc1ccc(-n2nc3c(=O)n(CC(=O)NC4CCCCCC4)nc(C)c3c2C)cc1 do in these assays?
MLLE-PAM2 inh: 5; PHOSPHO1 inh: 32; PABP FP inh: inactive; eIF4H FP inh: -4

Results for c1coc(-c2ncc[nH]2)c1 ?
MLLE-PAM2 inh: 19; Efa HMGR inh: 0; PHOSPHO1 inh: 14; PABP FP inh: active; eIF4H FP inh: 102*

What do the screens show for `O=C(Nc1ccc2c(c1)nc1n2CCOC1)c1ccco1`?
MLLE-PAM2 inh: 12; Efa HMGR inh: -2; PHOSPHO1 inh: 14; PABP FP inh: inactive; eIF4H FP inh: -5

How did Nc1nc(-c2cc(O)ccc2[N+](=O)[O-])cc(-c2ccccc2)c1[N+](=O)[O-] do in these assays?
MLLE-PAM2 inh: -17; PHOSPHO1 inh: 29; PABP FP inh: active; eIF4H FP inh: 98*

Results for CSC1=NS(=O)(=O)c2c(C)nn(C)c2S1 ?
MLLE-PAM2 inh: -50; PHOSPHO1 inh: 90*; PABP FP inh: inactive; eIF4H FP inh: 5

What do the screens show for `Cc1cc(C(=O)C(C)Cl)c(C)n1Cc1ccco1` (configuration not stated)?
MLLE-PAM2 inh: 4; Efa HMGR inh: 9; PHOSPHO1 inh: 21; PABP FP inh: active; eIF4H FP inh: 101*

How did COc1ccc(CNC(=O)COC(=O)c2cc(-c3ccco3)nc3ccccc23)cc1 do in these assays?
Efa HMGR inh: -2; PHOSPHO1 inh: 24; PABP FP inh: inactive; eIF4H FP inh: 90*

What do the screens show for `Cc1cc(C(=O)COC(=O)c2ccc(Br)o2)c(C)n1Cc1ccco1`?
Efa HMGR inh: 3; PHOSPHO1 inh: 19; PABP FP inh: inactive; eIF4H FP inh: 5

What do the screens show for `CCOc1ccsc1C(=O)O`?
MLLE-PAM2 inh: 7; PHOSPHO1 inh: 6; PABP FP inh: inactive; eIF4H FP inh: 3

How did Cc1cc(=O)n(CC(C)C)c(O)c1C#N do in these assays?
MLLE-PAM2 inh: -1; Efa HMGR inh: 1; PHOSPHO1 inh: 20; PABP FP inh: active; eIF4H FP inh: 119*

Results for COc1cccc(Oc2cc(Cl)nc(N)n2)c1 ?
MLLE-PAM2 inh: -7; PABP FP inh: inactive; eIF4H FP inh: -8

Results for CC1(C)Cc2c(c(-c3ccco3)[nH]c(=O)c2C#N)CS1 ?
MLLE-PAM2 inh: 61*; Efa HMGR inh: 0; PHOSPHO1 inh: -7; PABP FP inh: inactive; eIF4H FP inh: 122

How did CN(Cc1ccccc1)C(=O)c1[nH]cnc1C(=O)Nc1ccccc1F do in these assays?
MLLE-PAM2 inh: 4

Results for Oc1ccc(-c2nc3ncccn3c2Nc2ccc3c(c2)OCO3)cc1 ?
MLLE-PAM2 inh: 3; Efa HMGR inh: -1; PHOSPHO1 inh: 10; PABP FP inh: inactive; eIF4H FP inh: 18

What do the screens show for `O=C(N/N=C1\C(=O)c2cccc3cccc1c23)c1ccc(O)cc1`?
MLLE-PAM2 inh: -9; Efa HMGR inh: -2; PHOSPHO1 inh: 32; PABP FP inh: inactive; eIF4H FP inh: 28

How did Cc1ccc(NC(=O)CCNS(=O)(=O)c2ccc3[nH]c(=O)oc3c2)c(C)c1 do in these assays?
MLLE-PAM2 inh: -10; PHOSPHO1 inh: 24; PABP FP inh: inactive; eIF4H FP inh: -7

How did O=C(O)c1cc(Cl)c2c(c1)[C@@H]1C=CC[C@@H]1[C@H](c1ccc(S(=O)(=O)N3CCOCC3)cc1)N2 do in these assays?
MLLE-PAM2 inh: 24; Efa HMGR inh: 0; PHOSPHO1 inh: 0; PABP FP inh: active; eIF4H FP inh: 74*

What do the screens show for `COc1cccc(NC(=S)N(CCCN2CCCC2)Cc2ccco2)c1`?
MLLE-PAM2 inh: 7; Efa HMGR inh: 0; PHOSPHO1 inh: 1; PABP FP inh: inactive; eIF4H FP inh: active

What do the screens show for `OC1(c2ccc(Br)cc2)CN(c2ccccc2)C2=[N+]1CCS2` (configuration not stated)?
MLLE-PAM2 inh: 37*; Efa HMGR inh: -1; PHOSPHO1 inh: 4; PABP FP inh: inactive; eIF4H FP inh: -6

What do the screens show for `CCOC(=O)C1=C(c2ccccc2)N=c2s/c(=C\c3cc(OC)c(OC)c(OC)c3)c(=O)n2C1c1cccs1` (configuration not stated)?
MLLE-PAM2 inh: -7; Efa HMGR inh: 0; PHOSPHO1 inh: -1; PABP FP inh: active; eIF4H FP inh: inconclusive

Screening data as filed in PubChem.
